Most compounds without a hit are left out; they make up all but 2.8% or so of the library.
TRPM1 prom inh: inhibitors of MITF-dependent TRPM1 promoter reporter, primary screen, cell-based, SK-MEL-5, single point, luciferase | SK-MEL-5 TRPM1 promoter luciferase, 24 h | AID 488899, 2010 | hit rate 0.83% among 330,000 | inhibition, % at 12.5 µM;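 active means mean inhibition across replicates of 60% or more, whatever share of single replicates reaches that level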
HIF-2a block: HIF-2a reporter inhibitors, primary screen, luminescence, 786-0 RCC cells. 786-0 RCC cells HIF-2a reporter, luciferase luminescence, overnight. inhibition, % at 18.8 µM. hit rate 0.72% among 360,000;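 active means inhibition of the luminescence signal of 40% or more relative to plate controls, in a single-dose primary screen at 18.75 µM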
CF NFkB block: inhibitors of PAF-induced NF-kB signaling, primary screen, cell-based, GFP fluorescence, uHTS. KKLEB NF-kB-GFP reporter, GFP fluorescence overnight. inhibition, % at 5 µM. hit rate 0.86% among 360,000;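 active means at least 50% inhibition at 5 µM, scaled per plate between neutral and stimulator controls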;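 further: PAF is a Pseudomonas aeruginosa culture filtrate used as stimulus; plate controls were PAF-stimulated DMSO wells for no effect and unstimulated DMSO wells for full effect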
KKLEB tox: cytotoxicity in KKLEB CF airway cells, primary screen, cytotoxicity control for CF NF-kB inhibitor project, cell-based, uHTS, fluorescence assay plates. hit rate 0.36% among 360,000. KKLEB CF airway cells viability, ATPlite luminescence, overnight; hits give low values; cells stimulated with P. aeruginosa culture filtrate. AID 602141, 2011. activity change (cytotoxicity), % at 5 µM;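 active means corrected activity change at or below -50% at 5 µM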
Shn3 inh set2: reduction of Shn3 3'UTR firefly luciferase signal, primary screen, Schnurri-3 inhibitor project, cell-based, Clone20 osteoblasts, set 2; hit rate 0.52% among 360,000; Clone20 osteoblast Shn3 3'UTR firefly luciferase, 24 h; AID 588674, 2011; inhibition, % at 12.5 µM;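 active means mean inhibition of at least 75% with every replicate also reaching 75%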;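 further: 0% = median of neutral control wells and 100% = pilot-screen positive control compound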
Peg3 prom inh: Peg3 promoter-driven luciferase inhibitors, primary screen, cell-based, HeLa, luciferase luminescence. HeLa PEG-Prom luciferase reporter, overnight. inhibition, % at 20 µM. hit rate 1.7% among 360,000;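 active means inhibition of at least 50% at 20 µM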
CF NFkB inh conf: inhibitors of PAF-induced NF-kB signaling, retest, confirmation, cell-based, GFP fluorescence, single concentration; shares compounds with CF NFkB block; KKLEB CF airway cells, overnight; inhibition, % at 5 µM; hit rate 64% among 1,300; in the data active means inhibition above about 40%;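 further: stimulus PAF is a Pseudomonas aeruginosa filtrate and not platelet activating factor; plate controls were DMSO wells with stimulus for no effect and unstimulated DMSO wells for full effect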
* marks the source's active call; other numbers are inactive results; u = inconclusive; x = no result given; ! = a repeat was not active.

SMILES	TRPM1 prom inh	HIF-2a block	CF NFkB block	KKLEB tox	Shn3 inh set2	Peg3 prom inh	CF NFkB inh conf
Cc1cc(C(=O)OCC(=O)Nc2ccccc2C#N)c(C)o1	-11.1	-4.0	-7.7	-19.1	-8.8	-3.2	x
Nc1cccnc1S(=O)(=O)c1cccc(C(F)(F)F)c1	0.3	22.4	-12.6	8.7	6.7	12.4	x
CN(c1cccc(NC(=O)c2ccc(Cl)c(S(=O)(=O)N3CCOCC3)c2)c1)S(C)(=O)=O	18.1	11.4	28.1	-23.5	9.4	7.5	x
CCCCNC(=S)N(C)/N=C/c1ccc(OCC(=O)Nc2ccc(OC)cc2)c(OC)c1	2.1	-16.1	54.0*	8.3	32.7	41.0	36.0
COc1ccc(-c2nc(N3CCOCC3)nc3n[nH]c(N)c23)cc1	24.1	29.3	68.7*	-25.5	26.4	21.5	56.3*
Cc1ccc(NC(=O)Nc2nnc(-c3ccncc3)s2)cc1C	-8.0	-152.0	89.7*	-29.7	-10.5	-138.6	77.0*
CCOC(=O)c1c(NC(=O)COC(=O)Cc2c[nH]c3ccccc23)sc(C(=O)N(C)C)c1C	11.6	16.3	27.9	-20.6	1.4	4.4	x
CN(C)C=Nc1c(C(=O)c2ccccc2)sc2nccc(N(C)C)c12	-1.1	-1.9	52.8*	-3.6	-15.8	-24.8	56.6*
O=C(NC1CCCCCC1)C1Cc2ccccc2CN1C(=O)c1ccco1 (stereo not given)	1.8	-22.8	13.5	-4.9	-5.8	-7.9	x
CCN(CC(=O)Nc1ccc(NC(C)=O)cc1)C(=O)/C=C/c1cn(-c2ccccc2)nc1-c1cccs1	-24.1	-72.1	-20.1	-1.4	5.9	-1.3	x
CC(=O)Nc1ccc(S(=O)(=O)N(C)CC(=O)OCC(=O)Nc2cc(C)on2)cc1	-3.0	4.8	-11.3	12.6	-10.1	-3.0	x
CSc1ccc(CN2CCC(C)(Oc3ccccc3)C2)cc1 (stereo not given)	x	-3.3	10.5	-8.7	-5.3	-8.1	x
CC(C)CCN1C(=O)c2ccc(C(=O)NCc3ccccn3)cc2C1=O	2.9	3.7	13.6	-4.3	-13.4	-4.1	x
COc1ccc2ccc(O)c(CN3CCN(S(=O)(=O)c4cccc(C(F)(F)F)c4)CC3)c2c1	29.4	17.5	69.8*	-30.5	21.1	-1.5	28.6
COc1cccc(NC(=O)CSCc2nc3sc(C)c(C)c3c(=O)[nH]2)c1	x	9.6	-4.2	-9.1	-3.9	-3.1	x
Cc1ccsc1CN(C)c1ncnc2ccc(-c3ccoc3)cc12	x	1.9	83.6*	-15.7	-5.6	19.4	96.7*
O=C1NC(=O)C(=Cc2ccc(Cl)cc2Cl)S1	-24.0	-222.7	53.9*	7.1	-58.6	-147.6	37.5
CC1C(=O)N(Cc2cn(Cc3ccco3)nn2)CCS(=O)(=O)N1Cc1ccc(-c2ccc(Cl)c(Cl)c2)cc1 (stereo not given)	x	-21.3	65.3*	5.3	14.0	20.6	28.2
CN1CC[C@]2(CCN3CCc4c(oc5ccccc45)[C@@H]3C2)N(C)C1=O	-1.2	-5.2	-30.2	-6.1	11.4	-7.7	x
CCN(CC)Cc1c(O)ccc2c(-c3ccccc3)cc(=O)oc12	7.3	17.3	19.7	-2.9	-21.0	-0.2	x
O=C(O)CC(NC(=O)/C(=C/c1ccccc1)NC(=O)c1ccccc1)c1ccccc1 (stereo not given)	12.6	16.4	7.4	-6.1	-13.1	2.9	x
COc1cc(C(O)c2nc(/C=C/c3ccc(C(F)(F)F)cc3)cs2)ccc1F (stereo not given)	x	-7.2	8.2	10.8	22.0	8.0	x
CC(C)CC(N)c1csc(Nc2ccc(C(=O)NCCCO)cn2)n1 (stereo not given)	x	2.2	1.7	-12.0	-11.3	16.0	x
NS(=O)(=O)c1ccc(CCNc2nn3c(-c4cccc(OC(F)(F)F)c4)cnc3s2)cc1	x	23.0	52.8*	-41.0	82.9	101.6*	69.9*
C=CCSc1nc2ccccc2n1C(=O)/C=C/c1ccc(OC)c(OC)c1	38.2	-34.6	91.9*	-41.8	97.7*	104.4*	103.4*
SMILES	TRPM1 prom inh	HIF-2a block	CF NFkB block	KKLEB tox	Shn3 inh set2	Peg3 prom inh	CF NFkB inh conf
COc1ccc(CNC(=O)c2cn(Cc3ccc(S(=O)(=O)N(C)C)cc3)c(=O)s2)cc1	x	4.2	-10.0	6.4	16.5	8.3	x
CCc1nnc(NC(=O)c2cc3c(s2)CCCCC3)s1	-16.8	-168.4	-21.3	-2.5	-24.8	-162.1	x
CC(=O)N1CC(=O)N=C1SCC(=O)Nc1nc(C)c(-c2ccccc2)s1	-7.5	-90.8	50.9*	19.8	-5.8	-47.4	60.2*
O=C(CN1CCN(C(=O)CNC(=O)c2ccc3c(c2)OCO3)CC1)Nc1ccc(F)cc1	-7.0	-9.3	-1.9	-7.0	-0.1	-3.5	x
c1ccc(CNc2ncnc3ccccc23)cc1	5.3	4.3	50.3*!	-11.7	83.9	7.3	41.1*
CN(C)S(=O)(=O)c1ccc(Cl)c(NC(=O)COC(=O)/C=C/c2cnc3ccccc3n2)c1	2.2	-19.0	8.6	-0.2	-20.4	-6.9	x
CCOc1cccc2sc(NC(=O)CCS(=O)(=O)c3ccccc3)nc12	13.4	-57.4	58.9*	-18.8	11.9	52.6*	26.3
C=C1C[C@@]23CCC4[C@@](C)(CCC[C@@]4(C)C(=O)OC)C2CC[C@]1(OC(C)=O)C3 (stereo not given in full)	11.8	-88.2	50.7*	-27.6	23.6	5.0	0.8
CCOc1ccc(CNC(=O)c2cc3oc4ccccc4c3n2C)cc1	-12.5	-82.9	8.5	-15.9	-17.4	-25.4	x
CN(Cc1cc(Cl)cc(Cl)c1O)Cc1c(O)ccc2ccccc12	6.3	11.7	59.0*	-16.6	-11.9	17.7	8.2
O=C(NCc1ccc(F)cc1)C(c1ccccc1)N(C(=O)c1csnn1)c1ccccc1 (stereo not given)	-3.0	23.9	61.0*	3.1	14.9	40.2	16.7
COc1ccc(-c2[nH]n(-c3ccc([N+](=O)[O-])cc3)c(=O)c2C=NCc2ccccc2)cc1	6.6	20.4	50.5*	-27.7	16.1	24.4	23.1
Cc1ccc(-c2ccc(CN3C(C(C)C)C(=O)N(Cc4cn(CCC5OCCO5)nn4)CCS3(=O)=O)cc2)c(C)c1 (stereo not given)	x	-17.6	64.7*	-14.5	21.5	15.7	36.3
O=c1nc(N/N=C/c2ccccn2)cn[nH]1	u	17.9	12.9	-2.3	u	37.2	x
COc1ccc(N/C(N)=N/c2nc(C)cc(C)n2)cc1	x	-7.9	-31.6	-0.3	14.0	4.7	x
CC(C)Cn1c(C(C)C)nc([N+](=O)[O-])c1S(=O)(=O)c1ccc(F)cc1	48.6	37.4	58.5*	-35.8	19.1	33.8	5.2

Assay outcomes (PubChem)
